Data: PubChem BioAssay (NCATS)
Inconclusive results are not listed. The source made the active and inactive calls. The call rests on the fitted dose curve; in most records, active means well fitted cell-killing curve with a large enough effect; inconclusive means small, poorly fitted or top-dose-only effect; inactive means flat fitted curve, though single readings scatter.

Experiment: qHTS of pediatric cancer cell lines to identify multiple opportunities for drug repurposing: Primary screen for BT-12 cells (AID 1347101); further: nearly all actives have a fitted effect of over 25% in size
Details: BT-12 viability, CellTiter-Glo luminescence, 48 h; series mostly up to 57.3 µM; activity change, negative = cytotoxic: at the top concentration
Source text: Drug repurposing or repositioning has been offered as a strategy for drug development in oncology programs. This approach has special potential for childhood cancers and other rare or orphan diseases, where the expected return on new drug development has been a disincentive to pharmaceuticals.
In this project we exploit the poly-pharmacology of drugs to discover new indications via phenotypic screening of a panel of 19 well-characterized cell lines derived from solid tumors seen in children and adolescents. The goal is to identify approved drugs with previously unrecognized anticancer properties that has the potential to reveal new mechanisms and biological processes involved in carcinogenesis or drug resistance. We employed a titration-based paradigm (quantitative high-throughput screening or qHTS), where all compounds were tested at multiple concentrations for their effect on cell viability. Concentration-response curves (CRCs) were derived directly from the primary screen, and both potency and efficacy values were used to identify compounds with robust bioactivity profiles. We screened the NIH Chemical Genomics Center (NCGC) Pharmaceutical Collection (NPC) and Mechanism Interrogation Plate (MIPE) small molecule collections of approved and investigational compounds against these cell lines; and measured metabolically active cells after 48 hours of compound treatment as a proxy for cell viability.
Assay Submitter: Nathalia J. Martinez, National Center for Advancing Translational Sciences, National Institutes of Health, Rockville, MD, USA; email: natalia.martinez@nih.gov
[1] Shen, M et al. Quantitative high-throughput phenotypic screening of pediatric cancer cell lines identifies multiple opportunities for drug repurposing. Oncotarget 2017 Dec 19;9(4):4758-4772. PMID 29435139.
The cells were obtained from University of North Carolina (UNC), Pediatric Preclinical Testing Program (PPT), and Coriell Institute (CI).
qHTS cell viability assay:
Cells were assayed in growth media at a density of 500-1,000 cells/well. Five microliters of cells were dispensed into 1,536-well, white, solid-bottom, TC-treated plates (Greiner Bio One) using a multidrop dispenser and incubated at 37 degrees C, 5% CO2, under a humidified atmosphere for 5 hours. Twenty-three nanoliters of compounds and controls (neutral control DMSO or positive control bortezomib at final concentration of 2.3 µM) were subsequently transferred by Kalypsys pintool. For primary screens, the MIPE collection was tested at 11-point dilutions (final concentrations range from 0.78 nM to 46 µM) and the NPC collection at 8-point dilutions (final concentrations range from 0.59 nM to 46 µM). Compounds tested in follow-up screens were assayed at 11-point dilutions. Cells were incubated for 48 hours, followed by addition of 3 µL of CellTiter-Glo (Promega). After a 15 min incubation at room temperature, samples were analyzed for luminescence intensity using a ViewLux High-throughput CCD imager equipped with clear filters.
Potency means the concentration at half of the fitted maximal effect.

SMILES | activity change, negative = cytotoxic | Potency
COC(=O)c1cc(Cl)c(NC(C)=O)cc1OC | 12.8% (inactive) | 
CCc1cccc2c(CCO)c[nH]c12 | 7.75% (inactive) | 
O=C(CS(=O)Cc1ccco1)NC/C=C\COc1cc(CN2CCCCC2)ccn1 (stereo not given) | 3% (inactive) | 
CC(C)(C)c1nnc(NS(=O)(=O)c2ccccc2)s1 | 10.1% (inactive) | 
CCc1cc2cc(OC)c(OC)cc2c(Cc2ccccc2)n1 | -0.2% (inactive) | 
COc1ccc2c(c1)c(CC(=O)OC/C=C(\C)CC/C=C(\C)CCC=C(C)C)c(C)n2C(=O)c1ccc(Cl)cc1 | -2.86% (inactive) | 
CC(=O)O[C@@H]1CC2C3CCc4cc(OC(=O)c5ccccc5)ccc4C3CCC2(C)[C@H]1OC(C)=O (stereo not given in full) | 13% (inactive) | 
CC(C)NC(=O)c1ccc(C=O)cc1 | 8.73% (inactive) | 
CCC(=O)O[C@]1(C(=O)COC)[C@@H](C)C[C@H]2[C@@H]3CCC4=CC(=O)C=C[C@]4(C)C3(F)[C@@H](O)C[C@@]21C (stereo not given in full) | 2.2% (inactive) | 
CC(COc1ccccc1)NN (stereo not given) | 8.95% (inactive) | 
CC(C)C(=O)Nc1cccc(C(F)(F)F)c1 | -0.114% (inactive) | 
OC[C@]1(O)OC[C@@H](O)[C@H](O)[C@@H]1O | 5.84% (inactive) | 
CCCCC(O)/C=C(C)/C=C/C=C/C(=O)N1CCCC1=O (stereo not given) | 16.3% (inactive) | 
CC(C)(C)CC(=O)OCC(=O)[C@@]1(O)CC[C@H]2[C@@H]3CCC4=CC(=O)C=C[C@]4(C)[C@H]3[C@@H](O)C[C@@]21C | -12.8% (inactive) | 
NS(=O)(=O)c1ccc(N2CCCCS2(=O)=O)cc1 | 7.17% (inactive) | 
CCC1(c2cnc[nH]2)Cc2ccccc2C1 | -20.8% (inactive) | 
CO/N=C(/C(=O)N[C@@H]1C(=O)N2C(C(=O)O)=C(Cn3nnc(C)n3)CS[C@H]12)c1csc(N)n1 | 14.3% (inactive) | 
Cc1onc(-c2ccccc2)c1C(=O)Cl | 5.64% (inactive) | 
CCCC(=O)c1cc(O)c(O)cc1O | -11.5% [at 116 µM] (inactive) | 
O=[N+]([O-])c1cncn1CCN1CCOCC1 | 11.6% (inactive) | 

SMILES | activity change, negative = cytotoxic | Potency
CC(=O)CC/C=C(\C)CC/C=C(\C)CC/C=C(\C)CCC=C(C)C | 2.64% (inactive) | 
CC(CC(C#N)(c1ccccc1)C(C)C)N(C)C (stereo not given) | 4.32% (inactive) | 
CC(=O)c1cc2ccccc2s1 | 7.46% (inactive) | 
CCN1CCCC1CN (stereo not given) | 2.26% (inactive) | 
O=C1NC(c2ccccc2)(c2ccccc2)C(=O)N1COP(=O)(O)O | 9.8% (inactive) | 
CN1C(=O)c2ccccc2C1=O | 7.75% [at 116 µM] (inactive) | 
CC1CC(=O)NN=C1c1ccc(NCC(C)(C)NCC(O)COc2cc(Cl)ccc2C#N)cc1 (stereo not given) | -11.9% (inactive) | 
N#Cc1cc(NC(=O)C(=O)O)c(Cl)c(NC(=O)C(=O)O)c1 | 9.08% (inactive) | 
O=c1[nH]c(=O)n([C@H]2O[C@H](CO)[C@@H](O)[C@@H]2O)cc1/C=C\Br | 11% (inactive) | 
COc1cc(S(N)(=O)=O)cc(C(=O)O)c1OC | 0.994% (inactive) | 
CCCCOCCOC(=O)c1cccnc1 | 12.4% (inactive) | 
CCCCCN(CCCOC)C(=O)C(CCC(=O)O)NC(=O)c1ccc(Cl)c(Cl)c1 (stereo not given) | 4.09% (inactive) | 
O=C(O)c1ccccc1S | 9.68% (inactive) | 
O=C(Oc1ccccc1)c1cccc(C(=O)Oc2ccccc2)c1 | -4.57% [at 116 µM] (inactive) | 
CCn1ccc(NS(=O)(=O)c2ccc(N)cc2)nc1=O | 6.6% (inactive) | 
CCC[C@H](N[C@@H](C)C(=O)N1[C@H](C(=O)O)C[C@@H]2CCCC[C@@H]21)C(=O)OCC | 4.08% (inactive) | 
CCCCCC(=O)O[C@]1(C(C)=O)CC[C@H]2[C@@H]3CCC4=CC(=O)CC[C@]4(C)[C@H]3CC[C@@]21C |  | 27.6 µM (active)
C#CC(C)(CC)OC(=O)c1ccccc1C(=O)O (stereo not given) | 7.97% (inactive) | 
CC(C)(C)c1ccc(C(=O)CCCCl)cc1 | -6% (inactive) | 
CN1CCC(N(Cc2cccs2)c2ccccc2)CC1 |  | 21.9 µM (active)
